# Source: PubChem BioAssay (several laboratories)
# FadD28 FP inh = inhibitors of Mycobacterium tuberculosis FadD28 bisubstrate binding; AID 588549; inhibition, % at 12.5 µM; 360,000 compounds, 0.22% hits; FadD28 bisubstrate probe binding, fluorescence polarization; in the data active = inhibition above about 8.5%, passing the limit was not always enough
# Mtb FBA inh = Mtb fructose-bisphosphate aldolase inhibition | P9WQA3 | purified M. tuberculosis FBA, fluorescence read-out | inhibition, % at 1 µM | 360,000 compounds, 2.3% hits; in the data active = inhibition above about 27%;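 note: 0% = vehicle and 100% = reference inhibitor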
# Target sequence (P9WQA3 whole entry, looked up): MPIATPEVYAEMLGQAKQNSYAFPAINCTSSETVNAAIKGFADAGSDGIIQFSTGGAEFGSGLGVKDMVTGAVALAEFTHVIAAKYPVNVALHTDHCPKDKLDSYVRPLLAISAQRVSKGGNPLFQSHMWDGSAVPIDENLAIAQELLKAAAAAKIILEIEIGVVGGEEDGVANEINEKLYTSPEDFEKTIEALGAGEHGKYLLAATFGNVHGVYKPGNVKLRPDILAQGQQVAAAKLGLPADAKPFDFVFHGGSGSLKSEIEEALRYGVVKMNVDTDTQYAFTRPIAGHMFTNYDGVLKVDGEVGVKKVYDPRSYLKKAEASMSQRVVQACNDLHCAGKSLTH
# SARS 3CLpro inh = SARS-CoV 3CLpro protease inhibition; P0C6X7; recombinant SARS-CoV 3CLpro, quenched FRET peptide cleavage; inhibition, % at 6 µM; 290,000 compounds, 0.14% hits; in the data active = inhibition above about 12%
# GDH-TPI inh = GDH-TPI coupled enzyme inhibition counter-screen | GDH-TPI coupled enzyme counterscreen, NADH absorbance | inhibition, % at 4.8 µM | 360,000 compounds, 1.2% hits; in the data active = inhibition above about 30%;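 note: 0% = DMSO wells and 100% = wells lacking the enzyme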
# Mtb BioA inh = BioA (M. tuberculosis) enzyme inhibition; purified M. tuberculosis BioA enzyme, plate reader; 360,000 compounds, 0.096% hits; inhibition, % at 9.99 µM; in the data active = inhibition above about 40%
# An asterisk follows results filed as active; / = no result given; + = active, no number. Most compounds without a hit are left out; they make up all but 3.1% or so of the library.
SMILES,FadD28 FP inh,Mtb FBA inh,SARS 3CLpro inh,GDH-TPI inh,Mtb BioA inh
Cc1cc(=O)oc2cc(OCC(=O)N(C)C3CCS(=O)(=O)C3)c(Cl)cc12 (configuration not stated),-2.0,14.5,-2.0,6.0,0.6
CO[C@@H]1CN(C)C(=O)c2cc(NC(C)=O)ccc2OC[C@@H](C)N(Cc2ccc(F)cc2)C[C@@H]1C,/,/,/,/,2.8
CC(C)c1ccccc1-n1c(SCC(=O)c2ccc3c(c2)NC(=O)CO3)nc2ccccc2c1=O,-5.0,122.0*,3.5,13.2,4.4
Cc1cccc(-[n+]2c(C)cc(C)c3c(=O)[nH]c(=O)[nH]c32)c1,-1.9,+,3.3,33.3*,3.2
Clc1ccc(/C=N/c2c(-c3ccco3)nc3ccccn23)cc1,1.3,7.8,1.3,14.3,1.4
COc1ccc(C=NNC(=O)NN=Cc2ccc(OC)c(OC)c2)cc1OC,-2.1,1.7,/,47.8*,-1.8
O=C(/C=C/c1ccc(-c2cccc([N+](=O)[O-])c2)o1)N1CCOCC1,0.2,0.1,0.3,37.6*,3.1
CC(=O)c1c(C)[nH]c(C(=O)COC(=O)c2cccnc2Cl)c1C,-1.3,0.0,/,5.6,38.0
COc1ccc(NC(=O)c2sc3nc(C)cc(C)c3c2N)c(OC)c1,-1.7,3.3,/,14.8,-1.1
CC1Cc2cc(/C(O)=C3/C(=O)C(=O)N(CCCn4ccnc4)C3c3ccc(F)cc3)ccc2O1 (configuration not stated),0.2,2.3,-0.4,31.7*,-0.2
C[C@@H]1CCCCO[C@@H](CN(C)C(=O)Nc2ccccc2)[C@H](C)CN([C@@H](C)CO)C(=O)c2cc(NC(=O)c3ccncc3)ccc2O1,/,/,/,/,-1.2
CCCCc1cc(=O)oc2c3c(cc(OCC(=O)NCCCO)c12)OC(C)(C)CC3,-2.1,+,-2.8,10.3,1.9
CCNC(=S)N/N=C/c1ccc(C#N)cc1,-3.2,-5.0,3.5,38.8*,-0.8
Nc1cc(C(=O)O)c(N)c2c1C(=O)c1ccccc1C2=O,8.3*,-3.0,2.5,9.5,/
CCc1cc(=O)oc2c(CN3CCCC3)c(O)c(Cl)cc12,1.8,+,4.8,25.9,-0.7
CCCc1nc2ccc(NC(C)=O)cc2c(=O)n1Cc1ccccc1Cl,-0.2,0.9,-0.5,11.4,-0.6
CC1(C)CC(=O)C=C(Nc2ccc(O)cc2)C1,-2.2,1.6,/,18.6,0.6
CC=Cc1ccc2n(c1=O)C[C@H]1[C@H](CO)[C@@H](C(=O)NCCC)N(Cc3cccnc3)[C@@H]21 (mixture of isomers),/,/,/,/,-2.0
COc1cc(/C=N/N(C)c2ccccc2)cc(Cl)c1O,-0.3,-4.1,0.5,40.5*,2.3
CC(=O)C(Cc1ccc(Cl)nc1)Cc1ccc(Cl)nc1,-1.3,-0.4,-0.9,-3.7,/
CCN(c1cccc(C)c1)S(=O)(=O)c1c(C)[nH]c(=O)[nH]c1=O,-0.1,0.2,2.7,5.6,-0.6
COc1ccc(NS(=O)(=O)c2cccc(C(=O)NN=Cc3cc(Br)c(O)c(Br)c3)c2)cc1,1.9,0.4,/,41.0*,-1.0
CC(=O)Oc1ccc(C2=NN(c3ccccc3)C(c3ccccc3)C2)cc1 (configuration not stated),-2.5,128.9*,0.0,-3.2,1.5
COC(=O)c1c(CC[C@@H](CO)NC(=O)N[C@H](Cc2ccccc2)Cn2cc(-c3ccccn3)nn2)oc(C(C)=O)c1C(=O)OC,/,/,/,/,-2.8
COc1ccc(/C(O)=C/C(=O)C(=O)Nc2c(C)n(C)n(-c3ccccc3)c2=O)cc1,-0.1,-1.5,-1.4,34.0*,-1.8
SMILES,FadD28 FP inh,Mtb FBA inh,SARS 3CLpro inh,GDH-TPI inh,Mtb BioA inh
C/C(=N/NC(=O)c1sc(NS(=O)(=O)c2ccccc2)nc1C)c1sc(N)nc1C,6.6,6.4,-1.3,38.2*,4.2
Nc1nc2nccc(-c3ccc(Cl)cc3)n2n1,-3.0,+,-2.7,33.9*,-1.1
O=C(O)c1cc(N/N=C/c2ccc(N3CCOCC3)s2)ccc1Cl,45.2*,-3.2,4.4,22.2,0.4
O=C(N/N=C/c1cc(Br)c(O)c(Br)c1)c1cc2c(ccc3ccccc32)o1,25.3*,4.7,4.8,32.6*,1.5
COc1ccccc1NCCC(=O)O,0.4,1.9,-1.3,12.9,/
COCCCNC(=S)N/N=C/c1ccc(O)cc1O,0.1,2.1,-0.2,33.2*,0.4
Cc1cc(OC(C)C(=O)NCc2ccccn2)c2c(C)c(Cc3ccccc3)c(=O)oc2c1 (configuration not stated),-2.3,4.0,-1.6,9.4,0.2
CCOc1cc(C2Nc3ccccc3NC3=C2C(=O)CC(C)(C)C3)ccc1OC(C)=O (configuration not stated),-0.4,-0.3,-1.0,43.4*,-1.8
O=C(NCC(=O)N1CCN(Cc2ccccc2)CC1)c1ccc(Cl)cc1,-0.5,1.8,-4.3,0.0,1.9
Cc1ccc(S(=O)(=O)N/N=C/c2ccc(O)c(O)c2)cc1[N+](=O)[O-],-4.2,-2.6,-1.3,32.9*,0.1
COc1c(Cl)cc(Cl)cc1CNCCNCC(C)O (configuration not stated),-0.3,-2.8,4.8,-1.9,-2.2
COc1cc(C2C(C#N)=C(N)Oc3cc(C)n(CCc4ccccc4)c(=O)c32)cc2c1OCO2 (configuration not stated),-1.8,-4.4,-0.8,20.6,-0.6
C/C=C/c1cnc2c(c1)C(=O)N([C@H](C)CO)C[C@@H](C)[C@H](CN(C)S(=O)(=O)c1cn(C)cn1)O2,/,/,/,/,-1.6
CC(=O)Oc1ccc(/C=N/NC2=NS(=O)(=O)c3ccccc32)cc1,-1.4,-0.7,-3.3,34.9*,-1.7
COc1ccc(NC(=O)N(C)C[C@H]2Oc3ccc(NC(=O)c4ccncc4)cc3CC(=O)N([C@H](C)CO)C[C@H]2C)cc1,/,/,/,/,-1.7
CN(C)c1oc(-c2ccco2)nc1C#N,0.0,127.3*,2.5,16.0,/
CO[C@@H]1CN(C)C(=O)c2cc(NC(=O)c3ccc(F)cc3)ccc2OC[C@@H](C)N(C(=O)c2ccc(F)cc2)C[C@@H]1C,/,/,/,/,-0.2
COCCNC(=O)C[C@H]1CC[C@@H]2[C@H](COC[C@@H](O)CN2C(=O)Nc2ccccc2OC)O1,/,/,/,/,-0.4
C[C@@H]1CN([C@@H](C)CO)C(=O)c2cccc(NC(=O)Nc3ccc(C(F)(F)F)cc3)c2O[C@@H]1CN(C)C,/,/,/,/,-1.7
N#Cc1c(-c2cccs2)cc(-c2ccccn2)nc1N,-2.1,78.5*,-0.9,13.1,-1.1
O=C(Nc1ccc(F)cc1)N1CCCCN2[C@H](CO)[C@@H](c3ccc(C#CC4CC4)cc3)[C@H]2C1,/,/,/,/,0.4
O=c1cc(CN2CCN(S(=O)(=O)c3ccc4c(c3)OCCO4)CC2)c2ccc(O)cc2o1,-6.8,198.5*,-0.1,20.3,-1.1
COc1ccccc1C=NNc1nc(C)cc(=O)[nH]1,0.3,-0.1,/,37.2*,-0.8
COc1cc(OC)cc(-c2c(C#Cc3ccsc3)c3cc(-c4ccccc4OC)ccc3n2C)c1,-1.7,19.1,/,39.5*,-3.4
Cc1ccccc1-c1nnc(-c2ccccc2)o1,-4.0,3.0,-3.8,-1.9,-2.6
C=CCOc1ccc(/C=C2\SC(=S)N(C(C(=O)O)c3ccccc3)C2=O)cc1 (configuration not stated),14.0*,-2.0,-1.4,10.1,/
